The record followed here is article PMC7819943, “Rice protein-binding microarrays: a tool to detect cis-acting elements near promoter regions in rice”.

In all, about 68,000 sequences were measured (“fluorescence intensity (a.u.)”: median about 9,100, highest 2% from about 16,000 on). The sample holds the highest values, similar sequences and a random draw of the others, so the mix is not that of the screen.

OsWRKY34, sequence (Q0JBA9 entry or part of it): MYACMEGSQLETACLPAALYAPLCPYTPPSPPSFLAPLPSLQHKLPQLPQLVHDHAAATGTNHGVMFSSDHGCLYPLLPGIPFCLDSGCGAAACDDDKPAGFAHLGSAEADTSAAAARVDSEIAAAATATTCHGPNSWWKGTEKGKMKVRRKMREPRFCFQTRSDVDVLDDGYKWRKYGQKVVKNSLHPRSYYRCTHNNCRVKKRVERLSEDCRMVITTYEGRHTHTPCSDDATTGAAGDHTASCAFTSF

This assay deals with OsWRKY34 (Oryza sativa, UniProt Q0JBA9 1-250). Kind of assay: protein-binding microarray (RPBM); PBS, 2% BSA, 51.3 ng/ul salmon testes DNA, 50 uM zinc acetate, 200 nM TF, 25 C, 1 h; high values mean tight binding. Particulars: protein: recombinant; tags: N-terminal polyhistidine and DsRed monomer fusion (pET32a); label: CyDye5-dUTP incorporated in the synthesized complementary strand; 3' TTTTT single-stranded linker to array surface; dsDNA, one strand shown. In a few lines:
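For the binding signal, per-feature fluorescence intensity was read in arbitrary units on an Axon 4000B scanner. Before scanning, a 2% BSA-blocked custom Agilent array made double-stranded with Cy5-dUTP was washed after 1 h at 25 °C with 200 nM protein and 50 µM zinc acetate. The proteins were Ni–NTA-purified transcription factors with N-terminal polyhistidine and DsRed fusions, expressed in E. coli BL21-CodonPlus.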
In the case of “ACTTTTTCCGAACCAAAATGGACTTCTTCCTTACGGTTACCGGAGTCACCTAGTGCAG”, the binding signal was 8390 fluorescence intensity (a.u.).
For the sequence “TCTCGAGGTTGTTACATTGTACTTGTCGCTAGCTCGTCATCGGAGTCACCTAGTGCAG”, the binding signal is 8400 fluorescence intensity (a.u.).
In the case of “AACCCGTTCACACACATTGTCAGGGACCAGCTCATTACTTCGGAGTCACCTAGTGCAG”, the binding signal was 10400 fluorescence intensity (a.u.).
As for “CTGTCGTGTTTCCTCTGATTAGTTCATACAGCATCTGTTACGGAGTCACCTAGTGCAG”, the figure is 17600 fluorescence intensity (a.u.); as for “GTGGTTGGTTGGTGCGGTTGCGGCGGGTGATCGAACGATGCGGAGTCACCTAGTGCAG”, 12100 fluorescence intensity (a.u.).
With “AGGTTCCGGGAGGGCGGGGTGGAGCACGAGGCGGCGGTGCCGGAGTCACCTAGTGCAG”, the binding signal is 10600 fluorescence intensity (a.u.).
On to “TTTCCTCCGTCCCTGAGCTGTACTCGCGCCAATCAATCATCGGAGTCACCTAGTGCAG”, for which the binding signal was 9570 fluorescence intensity (a.u.).
Turning to “GCTTGGGGTGGAATCGCGTGGACAGCGTGGGCCTCAGTCACGGAGTCACCTAGTGCAG”, the binding signal was 12000 fluorescence intensity (a.u.).
The result for “CCCGGCCGCTCTCTCCGGGTGGGGTGGTGGGTGGCAAGGGCGGAGTCACCTAGTGCAG” reads 21100 fluorescence intensity (a.u.); that for “TGTTGGGTTGGGTTGGGTTGGGTTGGGTCCGTCCGATGAACGGAGTCACCTAGTGCAG”, 24200 fluorescence intensity (a.u.); that for “TGGCGGATTGATCTGGAGGTGGGCTTGTTGGGGTTGCTGTCGGAGTCACCTAGTGCAG”, 18200 fluorescence intensity (a.u.).
Regarding “TCGTTTTTCTCTTTAGTGTGTGTGTGTTGCGTTTTTGCAACGGAGTCACCTAGTGCAG”, the binding signal is 10300 fluorescence intensity (a.u.).
For “TGGTGTGTTTTTTGGGATGTTTCGGTAGGTATTTTGTGATCGGAGTCACCTAGTGCAG”, the binding signal is 12000 fluorescence intensity (a.u.).
As for “TGTGGTGCGTCTCCTCGTGCAGTTTTTGCCCTTGATTTGACGGAGTCACCTAGTGCAG”, the binding signal was 11800 fluorescence intensity (a.u.).
As for “GGGCTAGTGTTTTTATGGTGTGGTTGGGGATTCAGCTTGCCGGAGTCACCTAGTGCAG”, the binding signal was 11600 fluorescence intensity (a.u.).
Consider “AATGAAAAATGGGGATGGGATTGGGATTGAGAAATGAATGCGGAGTCACCTAGTGCAG”, for which the binding signal is 9280 fluorescence intensity (a.u.).
As for “AAGTACTCCCTCCGTATTTTAATGTATGACGCCGTTGACTCGGAGTCACCTAGTGCAG”, the binding signal is 9690 fluorescence intensity (a.u.).
Take “GACTTTTTATCCAACGTTTGACCATTCGTCTTATTCAAAACGGAGTCACCTAGTGCAG”: the binding signal was 10300 fluorescence intensity (a.u.).
In the case of “TTCTTGTTTTCGTGGATCATCATCAACCTCAATAGAAACGCGGAGTCACCTAGTGCAG”, the binding signal is 8410 fluorescence intensity (a.u.).
“GACCAACCAAAACCTCCGATCACCTTGTCCCGTACTGAAACGGAGTCACCTAGTGCAG”: the binding signal is 11000 fluorescence intensity (a.u.).
As for “CGGGAGAGGGAGGTGATGATGGGGCGGCGGAGGATTGGAGCGGAGTCACCTAGTGCAG”, the binding signal was 8130 fluorescence intensity (a.u.).
As for “AGGGTGGGTTATATTTGAGCTGGTTAGCAAAAACTATAATCGGAGTCACCTAGTGCAG”, the binding signal was 17900 fluorescence intensity (a.u.).
For “AAAATGTTTGACACCGTTGACTTTTTAGCATATGTTTGACCGGAGTCACCTAGTGCAG”, the binding signal was 30800 fluorescence intensity (a.u.).
As to “CCTCATTTGCTTCTTCTTCTTCTTCCTCCTCTTTGTTTCACGGAGTCACCTAGTGCAG”, the binding signal is 9120 fluorescence intensity (a.u.).
The result for “TGGCAGGGTTGCATGGTTCTGGAGGGCGGGCTGTTATATTCGGAGTCACCTAGTGCAG” reads 13500 fluorescence intensity (a.u.); that for “CTATCTTTTTCTCCATCTTTCTCTGTCCGTCCATTCACCCCGGAGTCACCTAGTGCAG”, 8690 fluorescence intensity (a.u.).
For the sequence “TGTGAGGTGGGGTCGGGGTGGAAGTGGGTGAGGAGGGGTGCGGAGTCACCTAGTGCAG”, the binding signal is 21700 fluorescence intensity (a.u.).
“GAACGTCTGGACGTTGGAACACTCCATGTTTTTGTCTGATCGGAGTCACCTAGTGCAG”: the binding signal is 8740 fluorescence intensity (a.u.).
For the sequence “CGGCGGGTTAGGGTTTGGGGTTGGGGTAAGGATAGGAGGGCGGAGTCACCTAGTGCAG”, the binding signal was 14200 fluorescence intensity (a.u.).
With “AATGTATGACGCCGTTGACTTTTTGACCAACGTTTGACTACGGAGTCACCTAGTGCAG”, the binding signal was 36100 fluorescence intensity (a.u.).
As for “ACTTTTTTTGGTGACTATGTGTTTCCCTGTGGTGGGCTTCCGGAGTCACCTAGTGCAG”, the figure is 12000 fluorescence intensity (a.u.); as for “TTTCTTCTTCTCGTCTCTTCTCGCCGCCGCCGCCGCAATGCGGAGTCACCTAGTGCAG”, 9300 fluorescence intensity (a.u.).
As for “CCGCACAATCCGCGCCGCCATCAGTTCGCTCTCGCCACCACGGAGTCACCTAGTGCAG”, the figure is 9020 fluorescence intensity (a.u.).
Turning to “ATCAATTTATCACCCGCTGACTCATCTTTATTGTATCTGCCGGAGTCACCTAGTGCAG”, the binding signal was 8420 fluorescence intensity (a.u.).
Regarding “CGCCGTTGACTTTTTAAAATTTGTTTGACCGTTCGTCTTACGGAGTCACCTAGTGCAG”, the binding signal is 30700 fluorescence intensity (a.u.).
Take “AGTACTCCCTCCGTTTCTAAATATTTGACACCGTTGACTTCGGAGTCACCTAGTGCAG”: the binding signal was 12700 fluorescence intensity (a.u.).
As for “TTGTTTCTGTTCATTTTTCTCTATAGTACTTGCTAGGTGACGGAGTCACCTAGTGCAG”, the figure is 11500 fluorescence intensity (a.u.); as for “CTAGTTGCTCCTAACTTGGCCTACTGTCCTCCATCTCCAACGGAGTCACCTAGTGCAG”, 9280 fluorescence intensity (a.u.); as for “CACTAGTTTTAGTTACTAACTTATGGCTCTTGTGCTATCACGGAGTCACCTAGTGCAG”, 8070 fluorescence intensity (a.u.).
For the sequence “CGTCGCCGCCGCCGGCGTCTTCTCCACCTCCTCCGCGCCGCGGAGTCACCTAGTGCAG”, the binding signal is 8030 fluorescence intensity (a.u.).
The result for “TTGACACCATTGACTTTTTTAAACATGTTTGACCGTTCGTCGGAGTCACCTAGTGCAG” reads 15100 fluorescence intensity (a.u.); that for “CATGTGTTTACTGGGGTGGTTGTTGTAACAAAATTGAGTACGGAGTCACCTAGTGCAG”, 9360 fluorescence intensity (a.u.).
As for “TCGCCGCTTTCCCTTTCTCCCCTGCGCTCTCACGTCAAACCGGAGTCACCTAGTGCAG”, the figure is 8970 fluorescence intensity (a.u.); as for “TATATATATATATATATATATATATATATATATAAAGAGACGGAGTCACCTAGTGCAG”, 11100 fluorescence intensity (a.u.); as for “TCCTGTGCCTCTCTCATGGTGTGGGTGTCTGTGTCTTTGACGGAGTCACCTAGTGCAG”, 9040 fluorescence intensity (a.u.).
